Drawing on PubChem BioAssay (EPA / NIEHS), this text covers outcome and AC50 for 20 molecules.

What is called AC50 is the concentration at which the activity in the assay is half-maximal.

Common to all, as to conditions: mRNA level, 48 h; actives raise or lower the signal
Read-out in assay [1]: Nuclear factor NF-kappa-B p105 subunit (Homo sapiens) (UniProt P19838)
Briefly: LTEA_HepaRG_NFKB1: Life Technologies and Expression Analysis (LTEA) Assay for Nuclear Factor Kappa B Subunit 1 (NFKB1) using HepaRG (AID 2283521).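 As to outcome: differentiated human HepaRG liver cells in serum-free induction medium.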 The gist of the method: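 NFKB1 transcript was measured by TaqMan qRT-PCR on Fluidigm arrays, normalised to three housekeeping genes and fitted in both directions against 0.5% DMSO. HepaRG cells were dosed in duplicate for 48 h in serum-free induction medium, eight half-log steps from 100 uM.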

Read-out in assay [2]: Protein phosphatase 2A (PPP2R4), PTPA (gene 5524)
The assay can be described thus: LTEA_HepaRG_PPP2R4: Life Technologies and Expression Analysis (LTEA) Assay for Protein phosphatase 2A (PPP2R4) using HepaRG (AID 2283522). The method, boiled down: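 Readout is PPP2R4 transcript level by microfluidic qRT-PCR after 48 h chemical treatment of human HepaRG liver cells. Concentrations spanned 100 uM downward in half-log steps; gain or loss of signal was fitted relative to DMSO.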

Read-out in assay [3]: Phosphatase and tensin (PTEN), PTEN (gene 5728)
The assay can be described thus: LTEA_HepaRG_PTEN: Life Technologies and Expression Analysis (LTEA) Assay for Phosphatase and tensin (PTEN) using HepaRG (AID 2283523). The method, boiled down: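 Read-out is PTEN transcript level by multiplexed TaqMan qRT-PCR after 48 h chemical treatment of human HepaRG cultures in serum-free induction medium. Concentrations spanned 100 uM downward in half-log steps, 0.5% DMSO throughout; activity fitted in both directions against vehicle.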

Read-out in assay [4]: solute carrier (SLC22A1), SLC22A1 (gene 6580)
The assay can be described thus: LTEA_HepaRG_SLC22A1: Life Technologies and Expression Analysis (LTEA) Assay for solute carrier (SLC22A1) using HepaRG (AID 2283524).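 As to AC50: differentiated human HepaRG liver cells in serum-free induction medium.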 The gist of the method: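 HepaRG (human liver line), 48 h dosing in serum-free induction medium; 8 conc., half-log down from 100 uM, 0.5% DMSO vehicle, duplicates. Endpoint: SLC22A1 mRNA, qRT-PCR, housekeeping-normalized; gain/loss fit vs DMSO.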

Read-out in assay [5]: Pyruvate Dehydrogenase Kinase 4 (PDK4), PDK4 (gene 5166)
The assay can be described thus: LTEA_HepaRG_PDK4: Life Technologies and Expression Analysis (LTEA) Assay for Pyruvate Dehydrogenase Kinase 4 (PDK4) using HepaRG (AID 2283525). The method, boiled down: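 In this multiplexed human HepaRG expression assay, cells are treated 48 h with test chemicals across an eight-point range starting at 100 uM. PDK4 mRNA changes, normalized to ACTB/GAPDH/POLR2A, are fitted in both directions relative to vehicle.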

Read-out in assay [6]: NAD(P)H dehydrogenase [quinone] 1 (NQO1), NQO1 (gene 1728)
The assay can be described thus: LTEA_HepaRG_NQO1: Life Technologies and Expression Analysis (LTEA) Assay for NAD(P)H dehydrogenase [quinone] 1 (NQO1) using HepaRG (AID 2283526). The gist of the method:
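HepaRG, 48 h post-plating → serum-free induction medium → test chemical 48 h (duplicate, 100 uM top, half-log x8, 0.5% DMSO) → RNA isolation → qRT-PCR, ACTB/GAPDH/POLR2A normalization; bidirectional curve fit vs DMSO baseline.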

Read-out in assay [7]: Nuclear factor erythroid 2-related factor 2 (Homo sapiens) (UniProt Q16236)
Briefly: LTEA_HepaRG_NFE2L2: Life Technologies and Expression Analysis (LTEA) Assay for Nuclear factor erythroid 2-related factor 2 (NFE2L2) Transcription Factor using HepaRG (AID 2283527). The gist of the method: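 Transcript level of NFE2L2 is the read-out, measured by microfluidic TaqMan qRT-PCR and normalized to three housekeeping genes. Human HepaRG cultures received test chemical for 48 h at up to 100 uM in half-log steps. Gain or loss of signal is fitted relative to 0.5% DMSO.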

Read-out in assay [8]: succinate dehydrogenase complex iron sulfur subunit B (SDHB), SDHB (gene 6390)
Briefly: LTEA_HepaRG_SDHB: Life Technologies and Expression Analysis (LTEA) Assay for succinate dehydrogenase complex iron sulfur subunit B (SDHB) using HepaRG (AID 2283528). The method, boiled down:
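SDHB transcript level read by TaqMan qRT-PCR, housekeeping-normalised (ACTB, GAPDH, POLR2A), after 48 h chemical treatment of plated HepaRG cells; eight concentrations top 100 uM, half-log steps, 0.5% DMSO, duplicates; fitted both directions against DMSO.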

Read-out in assay [9]: Signal transducer and activator of transcription 3 (Homo sapiens) (UniProt P40763)
Briefly: LTEA_HepaRG_STAT3: Life Technologies and Expression Analysis (LTEA) Assay for Signal transducer and activator of transcription (STAT3) using HepaRG (AID 2283529). The method, boiled down:
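Read-out is STAT3 mRNA level by qRT-PCR, normalized to three housekeeping genes, in human HepaRG liver cells treated for 48 h. Concentrations ran from 100 uM downward in half-log steps; curves were fitted for gain or loss relative to 0.5% DMSO.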

Read-out in assay [10]: solute carrier (SLCO1B1), SLCO1B1 (gene 10599)
The assay can be described thus: LTEA_HepaRG_SLCO1B1: Life Technologies and Expression Analysis (LTEA) Assay for solute carrier (SLCO1B1) using HepaRG (AID 2283530). The gist of the method:
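SLCO1B1 transcript read by qRT-PCR (Fluidigm arrays), normalized to three housekeeping genes, after 48 h chemical exposure of HepaRG cells; bidirectional concentration-response fitting versus 0.5% DMSO baseline. Eight-point half-log series, maximum 100 uM.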

Activity calls are given as the source filed them. The calls were made as follows: active = hit-call score of the fitted dose curve at least 0.9, where 1 is the maximum; inactive = score below 0.9.

Chain of Nuclear factor erythroid 2-related factor 2 (Homo sapiens) (Q16236 whole entry, looked up): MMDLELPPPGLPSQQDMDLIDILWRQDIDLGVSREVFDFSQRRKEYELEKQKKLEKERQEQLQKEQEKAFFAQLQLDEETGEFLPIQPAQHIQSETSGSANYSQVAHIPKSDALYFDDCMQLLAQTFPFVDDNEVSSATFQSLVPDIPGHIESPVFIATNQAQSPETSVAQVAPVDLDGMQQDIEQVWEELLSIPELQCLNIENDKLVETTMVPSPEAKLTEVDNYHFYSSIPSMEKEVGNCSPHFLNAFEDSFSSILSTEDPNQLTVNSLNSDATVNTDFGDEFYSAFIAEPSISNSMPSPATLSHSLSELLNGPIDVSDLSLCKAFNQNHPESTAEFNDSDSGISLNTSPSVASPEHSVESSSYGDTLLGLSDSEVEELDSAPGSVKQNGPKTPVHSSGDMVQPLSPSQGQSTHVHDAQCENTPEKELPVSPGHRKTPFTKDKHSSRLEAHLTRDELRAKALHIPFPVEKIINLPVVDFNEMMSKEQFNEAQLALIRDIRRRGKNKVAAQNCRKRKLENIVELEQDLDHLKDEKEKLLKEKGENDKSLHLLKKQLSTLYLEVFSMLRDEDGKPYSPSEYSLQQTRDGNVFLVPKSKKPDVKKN
Chain of Nuclear factor NF-kappa-B p105 subunit (Homo sapiens) (P19838 whole entry, looked up): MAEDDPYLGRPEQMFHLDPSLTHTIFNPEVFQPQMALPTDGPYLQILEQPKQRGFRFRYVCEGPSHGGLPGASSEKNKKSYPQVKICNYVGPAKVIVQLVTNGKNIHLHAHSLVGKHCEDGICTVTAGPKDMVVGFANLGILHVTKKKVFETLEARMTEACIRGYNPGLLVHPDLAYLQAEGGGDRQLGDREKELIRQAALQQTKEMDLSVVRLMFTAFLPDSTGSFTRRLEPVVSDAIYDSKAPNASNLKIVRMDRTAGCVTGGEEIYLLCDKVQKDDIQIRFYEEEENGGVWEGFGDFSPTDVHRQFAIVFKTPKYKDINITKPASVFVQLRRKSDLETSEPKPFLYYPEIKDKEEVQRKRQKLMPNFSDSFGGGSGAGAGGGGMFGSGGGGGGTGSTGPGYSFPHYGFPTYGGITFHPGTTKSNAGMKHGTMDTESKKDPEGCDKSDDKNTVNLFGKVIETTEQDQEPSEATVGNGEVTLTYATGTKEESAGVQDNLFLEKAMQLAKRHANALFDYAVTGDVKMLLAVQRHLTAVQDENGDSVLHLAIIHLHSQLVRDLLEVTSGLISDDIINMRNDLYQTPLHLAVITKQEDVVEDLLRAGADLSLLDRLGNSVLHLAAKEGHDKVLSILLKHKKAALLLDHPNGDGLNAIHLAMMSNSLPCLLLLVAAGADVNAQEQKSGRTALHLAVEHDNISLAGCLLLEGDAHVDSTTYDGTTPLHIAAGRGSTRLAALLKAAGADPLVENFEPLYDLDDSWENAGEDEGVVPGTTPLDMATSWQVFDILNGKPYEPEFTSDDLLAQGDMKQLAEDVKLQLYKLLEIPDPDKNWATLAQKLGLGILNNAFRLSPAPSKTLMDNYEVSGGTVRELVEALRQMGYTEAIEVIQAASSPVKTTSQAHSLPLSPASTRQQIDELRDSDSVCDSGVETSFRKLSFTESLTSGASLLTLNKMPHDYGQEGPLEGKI
Chain of Signal transducer and activator of transcription 3 (Homo sapiens) (P40763 whole entry, looked up): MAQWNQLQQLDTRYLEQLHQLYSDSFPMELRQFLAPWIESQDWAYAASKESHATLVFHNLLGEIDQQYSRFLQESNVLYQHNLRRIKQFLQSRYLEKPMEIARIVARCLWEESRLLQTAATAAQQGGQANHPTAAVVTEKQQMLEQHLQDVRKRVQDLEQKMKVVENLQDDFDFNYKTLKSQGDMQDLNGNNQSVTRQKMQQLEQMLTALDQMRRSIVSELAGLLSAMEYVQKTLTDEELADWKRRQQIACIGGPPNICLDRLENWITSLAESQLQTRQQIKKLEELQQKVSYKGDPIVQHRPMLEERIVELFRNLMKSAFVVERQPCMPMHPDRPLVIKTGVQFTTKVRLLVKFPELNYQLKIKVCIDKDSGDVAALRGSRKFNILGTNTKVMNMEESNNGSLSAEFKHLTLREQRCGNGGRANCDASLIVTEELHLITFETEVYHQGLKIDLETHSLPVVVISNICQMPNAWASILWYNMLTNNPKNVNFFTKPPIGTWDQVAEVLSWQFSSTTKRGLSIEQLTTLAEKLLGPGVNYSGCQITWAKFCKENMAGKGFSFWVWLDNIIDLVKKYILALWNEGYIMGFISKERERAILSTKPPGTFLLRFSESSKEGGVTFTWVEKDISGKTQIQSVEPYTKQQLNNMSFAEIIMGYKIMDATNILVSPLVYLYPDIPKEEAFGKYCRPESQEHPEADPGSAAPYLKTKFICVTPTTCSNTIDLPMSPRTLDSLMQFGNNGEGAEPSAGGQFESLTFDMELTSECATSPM

For `CCCCC(CC)COC(=O)c1ccc(C(=O)OCC(CC)CCCC)c(C(=O)OCC(CC)CCCC)c1` (centres undefined), the result in assay [1], in [2], in assay [3], in assay [4], in assay [5] and in assay [6] was inactive. Moreover, the call in [7], in assay [8], in assay [9] and in assay [10] was inactive.

Take `[As]#[In]`: the outcome in [1], in [2], in assay [3], in assay [4], in [5] and in [6] was inactive. Besides, the outcome in assay [7], in [8], in assay [9] and in [10] was inactive.

Take `C=CCc1ccc2c(c1)OCO2`: the result in [1], in assay [2], in [3], in assay [4], in assay [5] and in assay [6] was inactive. The molecule was classed as inactive in assay [7], in assay [8], in [9] and in assay [10].

Take `CN(C)[C@@H]1C(=O)C(C(N)=O)=C(O)[C@@]2(O)C(=O)C3=C(O)c4c(O)cccc4[C@@](C)(O)[C@H]3C[C@@H]12`: the molecule was classed as inactive in assay [1], in assay [2], in [3], in assay [4], in assay [5] and in assay [6]. Further, the molecule was called inactive in assay [7], in assay [8], in assay [9] and in [10].

On to `O=[N+]([O-])C(Br)(CO)CO`, for which the outcome in [1], in assay [2], in assay [3], in [4], in [5] and in assay [6] was inactive. For the same molecule, the outcome in assay [7], in [8], in assay [9] and in assay [10] was inactive.

As for `Clc1ccc(C(c2ccc(Cl)cc2)C(Cl)(Cl)Cl)cc1`, the molecule was called inactive in assay [1], in assay [2], in assay [3], in [4], in assay [5] and in assay [6]. Also, the molecule was called inactive in [7], in assay [9] and in [10]. In addition, the AC50 in assay [8] is 17 µM (active).

As for `CCCCCCCCOC(=O)c1ccc(C(=O)OCCCCCCCC)c(C(=O)OCCCCCCCC)c1`, the result in [1], in [2], in [3], in assay [4], in assay [5] and in assay [6] was inactive. Besides, the result in [7], in [8] and in [9] was inactive.

`CC(C)(O)c1cnn2c(-c3ccc(F)c(-c4c(F)cccc4C#N)c3)cnc2n1`: the molecule was classed as inactive in assay [1], in [2], in assay [3], in assay [5], in [6] and in assay [8]. Further, the outcome in assay [9] and in assay [10] was inactive. Moreover, the AC50 in [4] was 9.92 µM (active); in assay [7] it was 6.33 µM (active).

Turning to `C1=Cc2cccc3cccc1c23`, the molecule was called inactive in assay [1], in [2], in assay [3], in assay [4], in [5] and in assay [6]. The outcome in assay [7], in assay [8], in [9] and in [10] was inactive.

As for `O=C(N[C@H](c1ccccc1)[C@@H]1CN2CCC1CC2)c1c(Cl)ccc(C(F)(F)F)c1Cl`, the concentration at half-maximal activity (AC50) was 71.5 µM (active) in assay [1]; 75.3 µM (active) in assay [2]; 77.8 µM (active) in assay [3]; 72.1 µM (active) in assay [4]; 71.5 µM (active) in [7]; 83.3 µM (active) in assay [9]. Further, the concentration at half-maximal activity (AC50) in [10] is 73.9 µM (active). Moreover, the molecule was called inactive in [5], in assay [6] and in assay [8].

Regarding `ClC1=C(Cl)C2(Cl)C3C(Cl)C=CC3C1(Cl)C2(Cl)Cl` (centres undefined), the molecule was classed as inactive in assay [1], in assay [2], in assay [3], in [4], in assay [6] and in assay [8]. For the same molecule, the molecule was called inactive in assay [9] and in [10]. Further, the results for the concentration at half-maximal activity (AC50) in assay [5] and in assay [7] were 50 µM (active) and 8.87 µM (active), respectively.

For `Cc1cccc(N)c1N`, the result in assay [1], in assay [2], in assay [3], in assay [5], in [6] and in assay [7] was inactive. Moreover, in assay [8], the call was inactive. The values for the half-maximal activity concentration (AC50) in assay [4], in [9] and in assay [10] were 47.4 µM (active), 9.92 µM (active) and 50 µM (active), respectively.

With `N#CC(Br)Br`, the molecule was called inactive in assay [1], in [2], in assay [3], in assay [4], in assay [5] and in [6]. Also, the call in assay [7], in [8], in [9] and in assay [10] was inactive.

In the case of `CCC(C)c1ccc(O)cc1` (centres undefined), the outcome in assay [1], in [2], in assay [3], in [4], in [5] and in assay [6] was inactive. The molecule was called inactive in assay [7], in [8] and in assay [10]. Further, the AC50 in assay [9] is 0.361 µM (active).

With `C[C@]12C=CC3=C4CCC(=O)C=C4CC[C@H]3[C@@H]1CC[C@@H]2O`, the outcome in [1], in [2], in assay [3], in [5], in [6] and in assay [7] was inactive. The outcome in assay [8] and in assay [9] was inactive. Further, the half-maximal activity concentration (AC50) in assay [4] is 41 µM (active); in assay [10] it was 9.92 µM (active).

As for `Nc1ccc([N+](=O)[O-])cc1`, the result in [1], in assay [2], in assay [3], in assay [4], in [5] and in assay [6] was inactive. Further, the molecule was called inactive in assay [7], in assay [8], in assay [9] and in [10].

For `Brc1ccc(Oc2ccccc2)cc1`, the outcome in [1], in assay [2], in assay [3], in [4], in [5] and in assay [6] was inactive. The outcome in [7], in assay [8], in assay [9] and in assay [10] was inactive.

Consider `CCC[CH2][Sn]([Cl])([CH2]CCC)[CH2]CCC`, for which the AC50 in assay [1] is 9.07 µM (active); in [4], 1.49 µM (active); in assay [6], 15.8 µM (active); in assay [8], 50 µM (active); in assay [9] it was 15.3 µM (active); in assay [10], 2.3 µM (active). The outcome in assay [2], in [3], in assay [5] and in assay [7] was inactive.

`COC(=O)c1ccccc1N`: the outcome in assay [1], in assay [2], in assay [3], in [4], in assay [5] and in assay [6] was inactive. In addition, the outcome in [7], in assay [8], in assay [9] and in assay [10] was inactive.

For the molecule `c1ccc2c(c1)oc1ccccc12`, the molecule was classed as inactive in assay [1], in [2], in [3], in assay [4], in [5] and in assay [6]. In addition, the result in [7], in assay [8], in [9] and in [10] was inactive.
